This note sets out measurements from PubChem BioAssay (NCI).

Compounds without any hit were thinned out: in the full panel of roughly 83,000, 20% have a hit.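 Cell lines were cultured in 96-well plates, exposed to a single compound concentration, and assessed for percent growth 48 hours later.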 Values without a mark were called inactive. Activity calls are given as the source filed them. How the source made its calls: active means growth percent below 10; inactive means the rest.

Test systems include SK-MEL-2 melanoma; EKVX NSCLC; SN12C renal; UO-31 renal; TK-10 renal; ACHN renal; CAKI-1 renal; A498 renal; CCRF-CEM leukemia; MOLT-4 leukemia.
Holding throughout (assay): NCI-60 one-dose screen, 48 h (100 = growth as untreated, 0 = no growth, -100 = all killed)
Details in all cases: 10 µM unless noted

For `O=C(/C=C/Nc1ccc2oc(=O)ccc2c1)c1cc2cc(Br)ccc2oc1=O`, the growth with SK-MEL-2 melanoma is 107%; in the assay with EKVX NSCLC, 105%; in the assay on SN12C renal, 102%; with UO-31 renal it was 81.4%; in the assay on TK-10 renal, 124%; with ACHN renal, 107%. The growth was 92.5% in the assay with CAKI-1 renal, 144% in the assay with A498 renal, 120% with CCRF-CEM leukemia and 115% in the assay on MOLT-4 leukemia.

For the molecule `COc1ccc(/C=C2\C(=N)N=C(SCc3nc4ccccc4[nH]3)NC2=O)cc1`, the growth in the assay on SK-MEL-2 melanoma was 114%; with EKVX NSCLC it was 109%; in the assay on SN12C renal, 103%; with UO-31 renal, 77.8%; with TK-10 renal it was 149%; in the assay with ACHN renal, 109%. Moreover, the growth in the assay with CAKI-1 renal was 92.8%; in the assay on A498 renal, 119%; in the assay with CCRF-CEM leukemia it was 94.9%; in the assay on MOLT-4 leukemia it was 104%.

On to `COc1ccc(C2=NN(C(C)=O)C(c3ccc(OCc4ccc(Cl)cc4)c(OC)c3)C2)cc1OC` (stereo not given), for which the growth with SK-MEL-2 melanoma is 44.1%; in the assay with EKVX NSCLC it was 46.3%; with SN12C renal, 43.2%; in the assay with UO-31 renal, 22.4%; in the assay on TK-10 renal, 44.1%; in the assay on ACHN renal, 42.9%. The growth is 47.2% in the assay on CAKI-1 renal, 64.9% in the assay with A498 renal, 50.1% with CCRF-CEM leukemia and 20.5% in the assay with MOLT-4 leukemia.

Turning to `CCCCSc1nc(Nc2ccc(C(C)=O)cc2)c(C#N)c(-c2ccc(OC)cc2)n1`, the growth was 114% with SK-MEL-2 melanoma; 65.1% in the assay with EKVX NSCLC; 27.9% in the assay with SN12C renal; 14.5% in the assay with UO-31 renal; -3.09% (active) with TK-10 renal; 2.58% (active) in the assay with ACHN renal. Moreover, the growth in the assay on CAKI-1 renal is 34%; in the assay with A498 renal, 59.7%; in the assay with CCRF-CEM leukemia, 100%; in the assay on MOLT-4 leukemia, 88%.

For `CCOc1ccc(-c2c(C#N)c(-c3ccc(Cl)cc3)nc3n[nH]c(-c4ccc(Cl)cc4)c23)cc1OC`, the growth was 64% in the assay with SK-MEL-2 melanoma; 26.6% with EKVX NSCLC; 69.2% in the assay with SN12C renal; 33.2% in the assay on UO-31 renal; 90% with TK-10 renal; 53.4% in the assay on ACHN renal. Besides, the growth was 53.1% in the assay with CAKI-1 renal, 114% in the assay with A498 renal, 33.7% in the assay on CCRF-CEM leukemia and -3.16% (active) with MOLT-4 leukemia.

On to `Cn1cc(-c2cc(N)n3nc(-c4cn(C)c5ccccc45)cc3n2)c2cc(Cl)ccc21`, for which the growth in the assay with SK-MEL-2 melanoma was -87.4% (active); with EKVX NSCLC it was -31% (active); with SN12C renal it was -53.9% (active); with UO-31 renal it was -88.5% (active); in the assay with TK-10 renal, -42.9% (active); with ACHN renal, -28.2% (active). For the same molecule, the growth with CAKI-1 renal was -82.5% (active); in the assay with A498 renal, -24.8% (active); in the assay with CCRF-CEM leukemia, -5.76% (active); with MOLT-4 leukemia it was -6.02% (active).

For `O=C(/C=C/c1cccc(OCc2ccc(F)cc2)c1)c1nc2ccccc2[nH]1`, the growth in the assay with SK-MEL-2 melanoma was 104%; in the assay on EKVX NSCLC, 38%; in the assay with SN12C renal it was 76.9%; in the assay on UO-31 renal, 69.4%; in the assay on TK-10 renal it was 79%; with ACHN renal, 78.9%. Also, the growth with CAKI-1 renal was 67.3%; in the assay with A498 renal, 112%; in the assay on CCRF-CEM leukemia, 6.9% (active); with MOLT-4 leukemia, -11.2% (active).

`C/C(=N\N=C\c1cc([N+](=O)[O-])ccc1Cl)c1ccc2c(c1)Nc1ccccc1S2`: the growth in the assay with SK-MEL-2 melanoma is 90.5%; in the assay on EKVX NSCLC, 48.5%; in the assay with SN12C renal it was 12.4%; in the assay with UO-31 renal it was -13.7% (active); in the assay on TK-10 renal, 8.88% (active); with ACHN renal it was -43.5% (active). Further, the growth with CAKI-1 renal was 31.3%; in the assay with A498 renal, 6.23% (active); with CCRF-CEM leukemia, 55%; with MOLT-4 leukemia, 44%.

In the case of `C=C1CC[C@@H]2[C@]3(C)COC(c4cn[nH]c4-c4ccc(OC)cc4)O[C@@H]3CC[C@@]2(C)[C@@H]1C/C=C1/C(=O)OCC1O` (stereo not given in full), the growth was -42.2% (active) with SK-MEL-2 melanoma; -59.8% (active) in the assay on EKVX NSCLC; -14.3% (active) in the assay on SN12C renal; -44.2% (active) in the assay on UO-31 renal; 5.62% (active) in the assay on TK-10 renal; 3.82% (active) in the assay with ACHN renal. Further, the growth is -23.4% (active) in the assay on CAKI-1 renal, 50.2% in the assay with A498 renal, 0.599% (active) in the assay with CCRF-CEM leukemia and 8.3% (active) with MOLT-4 leukemia.

Regarding `Nc1nnc(-c2c[nH]c3ccc(Br)cc23)c(-c2c[nH]c3ncc(Br)cc23)n1`, the growth was -33.2% (active) with SK-MEL-2 melanoma; 46.6% with EKVX NSCLC; 46.5% in the assay with SN12C renal; 42.1% with UO-31 renal; 33.1% in the assay on TK-10 renal; 29.6% with ACHN renal. The growth is 21% in the assay with CAKI-1 renal, 17.6% with A498 renal, 13.4% with CCRF-CEM leukemia and 2.51% (active) with MOLT-4 leukemia.

Take `N=C1N=C(SCc2nc3ccccc3[nH]2)NC(=O)/C1=C/c1ccc(Cl)cc1`: the growth is 105% in the assay on SK-MEL-2 melanoma; 106% with EKVX NSCLC; 98.6% with SN12C renal; 70.5% in the assay on UO-31 renal; 143% with TK-10 renal; 99.6% in the assay on ACHN renal. The growth was 85.9% in the assay on CAKI-1 renal, 122% with A498 renal, 100% in the assay on CCRF-CEM leukemia and 99.5% with MOLT-4 leukemia.

For `C=C1CCC2C3(C)COC(c4cccs4)OC3CCC2(C)C1CC(Sc1ccccc1)C1=CCOC1=O` (stereo not given), the growth with SK-MEL-2 melanoma was 98.2%; in the assay with EKVX NSCLC, 116%; in the assay on SN12C renal it was 46.4%; with UO-31 renal, 58.5%; in the assay on TK-10 renal, 118%; with ACHN renal, 91.1%. Further, the growth with CAKI-1 renal is 101%; in the assay on A498 renal, 133%; with CCRF-CEM leukemia, 1.2% (active); with MOLT-4 leukemia it was 52.9%.

Turning to `O=C1c2c(c3c4cc(F)ccc4oc3c3[nH]c4ccc(Br)cc4c23)C(=O)N1O`, the growth was 5.56% (active) in the assay on SK-MEL-2 melanoma; 76.5% in the assay on EKVX NSCLC; 19.2% with SN12C renal; 9.04% (active) in the assay on UO-31 renal; 137% with TK-10 renal; -33.8% (active) in the assay with ACHN renal. Further, the growth with CAKI-1 renal is 21.9%; in the assay on A498 renal, 119%; with CCRF-CEM leukemia, 9.46% (active); in the assay on MOLT-4 leukemia, 7.83% (active).
